Screen size: about 75,000 compounds; about 5,700 (7.6%) were called active. Roughly 7% stayed inconclusive and do not appear here. Calls come from the whole dose curve; as a rule, active = well fitted inhibition curve with a large enough effect; inconclusive = small, poorly fitted or top-dose-only effect; inactive = no such curve, though single readings can be large or run the other way. What follows is part of a selection rich in actives, with near analogues and random picks from the rest.
target: 3-hydroxyacyl-CoA dehydrogenase type-2 (Homo sapiens) (UniProt Q99714); assay: qHTS Assay for Inhibitors of HSD17B4, hydroxysteroid (17-beta) dehydrogenase 4; details: recombinant HSD17B10, NADH fluorescence kinetic; series mostly up to 57.1 µM;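 note: the protocol describes HADH2 (HSD17B10) and not the HSD17B4 of the title; nearly all actives have a fitted effect of over 70% in size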
Outline: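 His-tagged E. coli-expressed HADH2 at 20 nM in 100 mM Tris-HCl pH 9.0 with 0.01 % Tween-20, preincubated 15 min with compound at room temperature. Reaction with 1 mM NAD+ and 90 uM beta-hydroxybutyryl coenzyme A; NADH fluorescence (360/450 nm) read kinetically over 4 min, last minus first point.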
% is set by controls: 0 for no effect and ±100 for the full control effect; potency is the fitted concentration of half-maximal effect.

Potency, active:
Cc1c(O)c(Br)c(C)c(O)c1Br (tested in a mixture with another compound) 0.794 µM
COc1ccc(Oc2ncc3nc(-c4ccc(F)cc4)c(=O)n(C)c3n2)cc1 31.6 µM
Cc1cccc(OCc2nnc(SCc3nc4cc(C(F)(F)F)ccc4c(=O)[nH]3)o2)c1 31.6 µM
C=CCn1c(N)c(S(=O)(=O)c2cccs2)c2nc3ccccc3nc21 25.1 µM
CCOC(=O)c1sc(=S)n2c1[nH]c(=O)c1ccc(C(=O)OC)cc12 20 µM
COc1ccc2[nH]c(=O)c(CN(CC3CCCO3)C(=O)Nc3ccccc3)cc2c1 (stereo not drawn) 25.1 µM
Cn1c(=O)n(C)c2cc(CNc3ccc(N4CCOCC4)c(C(=O)O)c3)ccc21 25.1 µM
Fc1ccc2nc(Nc3nc4c(s3)CCCC4)sc2c1 25.1 µM
C=CCOc1ccc(/C=N/n2cncn2)cc1OC 15.8 µM
CN(c1nc2ccccc2n2c(-c3ccco3)nnc12)S(=O)(=O)c1ccccc1 1 µM
COc1ccc(OC)c(C(=O)CSc2nnc(-c3cccs3)o2)c1 31.6 µM
CCC(=O)Oc1cccc(C(=O)Nc2ccc(-c3nnc(-c4ccco4)o3)cc2)c1 20 µM
Cc1ccsc1-c1nc(CSCC(=O)NCCN2CCCC2)c(C)o1 31.6 µM
CN(C)c1ncc2nc(-c3ccc(F)cc3)c(=O)n(Cc3ccc(F)cc3)c2n1 3.98 µM
Cc1ccc2c(c1)c1ncnc(N3CCc4ccccc4C3)c1n2C 31.6 µM
N[C@H](C(=O)O)c1ccc(C(=O)O)c(O)c1 39.8 µM
COCCCn1c2nc3ccccc3nc2c2c(=O)n(Cc3ccc(Cl)cc3)c(C)nc21 2 µM
Cc1cc(N2CCCCC2)nc2ccc(Cc3ccc4nc(N5CCCCC5)cc(C)c4c3)cc12 3.16 µM
Cc1occc1C(=O)Nc1nnc(-c2ccncc2)s1 31.6 µM
CCOc1ccccc1C(=O)NCc1ccco1 25.1 µM

Potency, inactive:
COC(=O)[C@H]1C[C@@H]1[C@H](NC(=O)Oc1ccc(F)cc1)c1ccccc1
CN(C)C(=O)/N=N\C(=O)N(C)C
Cn1c2c(c(=O)n(C)c1=O)C(c1ccc(O)cc1)Nc1ccccc1O2 (stereo not drawn)
CC(=O)Nc1ccc(S(=O)(=O)NCCc2ccccc2)cc1
NS(=O)(=O)c1ccc(CCNC(=O)Nc2ccc(Cl)cc2)cc1
CC(=O)C1C(c2ccc(Cl)cc2)NC(=O)NC1(O)C(F)(F)F (stereo not drawn)
O=C(O)CCCCC(=O)O
Cc1ccc(S(=O)(=O)NC(=O)NN2C[C@H]3CCC[C@@H]3C2)cc1
CCCCOc1ccc(NC(=O)CSCC(=O)OCC)cc1
O=C(Cl)c1ccc([N+](=O)[O-])cc1
Fc1cccc(/C=N\N=C/c2cccc(F)c2)c1
CCCc1nc2ccccc2c(=O)n1NC(=O)c1c(O)c2ccccc2[nH]c1=O
CCOc1ccc(OCC)c(NC(=O)C2CCN(S(=O)(=O)c3c(C)noc3C)CC2)c1
Cc1occc1C(=O)Nc1cccc(Cn2cccn2)c1
COc1ccccc1OCCOc1ccc(/C=N/n2cnnc2)cc1
C=CCN1C(=O)C(O)(CC(=O)c2ccc(Cl)cc2)c2ccccc21 (stereo not drawn)
CCOC(=O)CC1=CC(=O)Nc2ccccc2N1
CN(Cc1ccccc1)c1nc2c(c(=O)[nH]c(=O)n2C)n1CCSc1nc2ccccc2[nH]1
O=C1CN(C(=O)COC(=O)C2CC(=O)N(Cc3ccco3)C2)c2ccccc2N1 (stereo not drawn)
CCc1ccc(N2CC(C(=O)NC3=NCCS3)CC2=O)cc1 (stereo not drawn)
Cc1ccc(F)cc1NC(=O)c1ccc2c(c1)OCO2
CCCCn1c(CCCNC(=O)CC)nc2ccccc21
COc1ccc(N(CC(=O)NC2CCCCCCC2)S(=O)(=O)c2c(C)nn(C)c2C)cc1
Nc1nc2nc(Cl)[nH]c2c(=O)[nH]1
COc1ccc(S(=O)(=O)N2CCC(C(=O)N3CCc4ccccc4C3)CC2)cc1OC
CCN1C(=O)c2cccc3c(N)ccc1c23
COC(=O)c1cn(C)c2ccc(S(=O)(=O)N3CC(C)CC(C)C3)cc2c1=O (stereo not drawn)
CC1O[C@@H](Oc2c(-c3ccc(O)c(O)c3)oc3cc(O)cc(O)c3c2=O)C(O)C(O)C1O (stereo partly drawn)
CCCOc1ccccc1C1CC(=O)Nc2cc3c(cc21)OCO3 (stereo not drawn)
CNC(=O)c1ccc2nc(NC(C)=O)sc2c1
CCC[C@@H]1C[C@@]1(CCC)[C@@H](NC(=O)c1ccccc1)c1ccc(C(=O)OC)cc1
CC(C)[C@H]1CC[C@@H](C)C[C@H]1O
CC(C)(C)Nc1c(N)c(=O)oc2ccccc12
CCN1C(=O)CS/C1=N\c1nccs1
c1ccc(-n2ncc3c2ncn2c(CSc4nc5ccccc5s4)nnc32)cc1
c1csc(-c2nc(-c3ccncc3)no2)c1
CCOC(=O)CSc1nnc(-c2ccco2)n1C
CCCN(CCC)CCNC(=O)c1cc2c(C)nc3ccccc3c2o1
CCCCC/C=C/C=C/C=O
Cn1c(C(=O)N2CCC(C(N)=O)CC2)cc2c(=O)n(C)c3ccccc3c21
C=CC(=C)CCC=C(C)C
OC(CCl)CCl
O=C(Cl)c1ccccc1[N+](=O)[O-]
O=C(CCN1C(=O)c2ccccc2C1=O)NCCN1CCOCC1
CCCNC(=O)C1CC(=O)N(c2ccc(OCC(=O)Nc3cccc(C)c3C)cc2)C1 (stereo not drawn)
Cc1cc(C)nc(N2C(=O)CC(Cc3ccccc3)C2=O)n1 (stereo not drawn)
CC(C)(C)[Si](OCC[C@@H]1C[C@@]1(C)[C@@H](NP(=O)(c1ccccc1)c1ccccc1)c1ccccc1)(c1ccccc1)c1ccccc1
Cc1ccc(CNC(=O)C2CCCN(S(C)(=O)=O)C2)cc1 (stereo not drawn)
COc1cc(C2C(C(=O)Nc3ccc(F)cc3)=C(C)Nc3nc(CCCO)nn32)cc(OC)c1OC (stereo not drawn)
Cc1ccc(OCC(O)CN2CCN(CC(O)COc3ccc(C)cc3Cl)CC2)c(Cl)c1 (stereo not drawn)
Cc1cc(C)nc(N2CCN(c3ncnc4c3oc3ccccc34)CC2)n1
O=C(c1cc(-c2cccc(O)c2)on1)N1CCc2ccccc2C1
Cc1nc(C)c(C(=O)Nc2cccc(C)c2C)o1
CN(C)CCCCNC(=O)c1ccc(Cc2nc3ccccc3[nH]2)cc1
O=C(CN1CCN(C(=O)c2ccco2)CC1)Nc1ccc(Cl)c(C(F)(F)F)c1
O=C(c1ccco1)N1CCN(c2cccc(Cl)c2)CC1
Cc1ccc2[nH]c(=O)c(COC(=O)c3ccccn3)cc2c1
COC(=O)[C@@H]1C[C@@]2(O)[C@H](O)[C@H](O)[C@H](O)C[C@H]2N1Cc1ccc(C(C)(C)C)cc1
CCCc1nnc(NC(=O)c2cc(OC)cc(OC)c2)s1
O=C(Nc1cccc2c1CCCC2)C1CCN(C(=O)NC2CCCCC2)CC1
O=c1cc(Cn2nnc(-c3ccc(Cl)cc3)n2)nc2sccn12
O=C(NCCc1ccc(Cl)cc1)C1CC(=O)N(C2CCCCC2)C1 (stereo not drawn)
Cc1nn2c3cc(N4CCOCC4)ccc3nc2c2ccccc12
CCCn1c(C(O)c2ccc(OCC)cc2)nc2ccccc21 (stereo not drawn)
Cn1cc(-c2nc3cnc(N4CCNCC4)nc3n(CCc3ccccc3)c2=O)c2ccccc21
COc1ccc(S(=O)(=O)N(CCCN2CCCC2=O)Cc2cc3c(C)ccc(C)c3[nH]c2=O)cc1
CC1=C(C(=O)OCc2ccccc2)C(c2ccc(C(F)(F)F)cc2)NC(=O)N1CCCCCC(=O)O (stereo not drawn)
COc1ccc(C2CC(=O)C=C(NCC3CCCO3)C2)cc1 (stereo not drawn)
Cn1c(SCC(=O)N2CCOCC2)nnc1-c1ccc(NC(=O)c2ccccc2F)cc1
CC1CCN(Cc2nc3c(c(=O)n(C)c(=O)n3C)n2CCc2ccccc2)CC1
CNc1nc(-c2ccccc2OC)nc2ccccc12
CCNC(=S)NCC
COC(=O)[C@H](C(C)C)n1c(C)c(C(C)=O)c(C(C)=O)c1C
CCOC(=O)CSc1nnc(CNC(=O)c2cccs2)n1-c1cc(OC)ccc1OC
COC(=O)[C@@]1(Cc2ccccc2)[C@H]2c3cc(C(=O)N(C)C)n(CCSCCO)c3C[C@H]2CN1C(=O)c1ccccc1
CCn1cc(C(=O)NCc2ccc3c(c2)OCO3)c2cc(OC)c(OC)cc2c1=O
COC(=O)c1ccc(C2NC(=O)NC(C)=C2C(=O)N(C)C)cc1 (stereo not drawn)
COc1cccc(-n2cc3c(c2-c2ccccc2)c(=O)n(C)c(=O)n3C)c1
CCC1CCCCN1CCNS(=O)(=O)c1ccc2c(c1)CCN2C(C)=O (stereo not drawn)
O=C(O)c1ccc(NC(=O)c2cccs2)cc1

Activity change, negative = inhibition, inactive:
Oc1c(CN2CCOCC2)ccc(CN2CCOCC2)c1O -11.5% [at 11.4 µM]
C[C@@H](c1ccccc1)N1C(=O)[C@H]2[C@H]3[C@H](O)[C@H](O)C/C(=N/OC[C@@H](O)COCc4ccco4)[C@@H]3CC[C@@H]2C1=O 1.97% [at 11.4 µM]
c1ccc2sc(SCCSc3nc4ccccc4s3)nc2c1 2.8% [at 11.4 µM]

From PubChem BioAssay AID893 (National Center for Advancing Translational Sciences (NCATS), 2007)
